Reference: PubChem BioAssay AID651724 (National Center for Advancing Translational Sciences (NCATS), 2012)
In all, about 340,000 compounds went through this assay and about 1,700 (0.5%) were called active. Roughly 2% stayed inconclusive and do not appear here. Rule as the data show it: active = activity change below about -65%; inconclusive = mostly about -30% to -63%; inactive = weaker than that. The full list was thinned out, with actives kept by preference.

Each molecule was assayed on CtBP / adenovirus E1A interaction (AlphaScreen) (assay: qHTS Assay for Inhibitors of the CtBP/E1A Interaction). Settings: AlphaScreen GST-E1A/His-CtBP binding, 1536-well; stronger effect = lower value.
Excerpt: Carboxyl-terminal binding protein (CtBP) is a co-repressor for many transcription factors. […] Our studies have shown that CtBP is overexpressed in multiple human cancers, including lung, breast, and head and neck cancers. In particular, it is over-expressed in 50% of primary lung cancer and 90% of metastatic lesions. CtBP suppresses epithelial-specific genes as well as genes critical for apoptosis, providing the underlying molecular mechanism for its role in tumorigenesis. […] Based on the above data, we hypothesize that 1) CtBP suppresses the pro-apoptotic and epithelial genes, therefore overexpressed CtBP in human cancer cells increases EMT and cancer survival; 2) decreasing CtBP's function represents a targeted therapy for lung cancer and potentially multiple cancer types. As a co-repressor, CtBP binds to E1A and other transcription factors through a conserved peptide motif to carry out its action. Inhibiting this interaction using small molecules can potentially serve as effective cancer therapeutics.
To this end, we have developed a homogenous AlphaScreen assay targeting the CtBP/E1A interaction. We performed a large scale HTS of the Molecular Libraries Small Molecule Repository (MLSMR) to identify inhibitors of the CtBP/E1A interaction as potential anti-cancer therapeutics. Compounds identified can also be used as chemical probes to better understand the biological functions of CtBP.
NIH Chemical Genomics Center [NCGC]
NIH Molecular Libraries Probe Centers Network [MLPCN]
Assay Submitter (PI): Rui Zhao, University of Colorado Denver
The first step of the 5uL AlphaScreen assay is to dispense assay buffer (50 mM Tris, pH 8.0, 300 mM NaCl, 0.05% BSA, 0.02% Tween 20, 1 mM TCEP) into a Greiner 1536 white solid bottom microtiter plate (789175-F). Five microliters is added to Column 1, 4 uL is added to Column 2 and 3 uL is added to Columns 3 through 48. A 5X protein solution (125 nM GST-E1A protein + 125 nM His-tagged CtBP protein) is mixed and 1 uL is dispensed to Columns 3-48. Using a 1536 pintool, 23 nL of compound is transferred to the assay plate and the plate is incubated with a lid at 37 deg C in the dark for two hours. A solution of 5X AlphaScreen beads is mixed (50 ug/mL Glutathione linked donor beads + Nickel chelated acceptor beads) and 1 uL is dispensed to Columns 2-48. The assay plate is incubated for one hour, with a lid, at 37 deg C in the dark. The plate is read using a Perkin Elmer Envision using an AlphaScreen protocol.
% is scaled to controls: 0 for no effect and ±100 for the full control effect.

Activity change, inactive:
Cc1ncc(CO)c(/C=N/NC(=O)c2cccc(S(=O)(=O)N3CCCC3)c2)c1O 0%, NS(=O)(=O)c1ccc(CCNS(=O)(=O)c2cccc3cccnc23)cc1 3.18%, Cc1nn(Cc2ccc(Cl)cc2)c(Cl)c1/C=N/NC(=O)c1cccnc1 -0.89%, FC(F)(F)c1ccccc1Cc1c(-c2ccccc2)nc2c3ccccc3ccn12 6.14%, C=CCOCCN(C)C1=NS(=O)(=O)c2ccccc21 0.314%, CC(C)Oc1ccc(CN2CCC2(C)C(=O)NCc2ccc(C(F)(F)F)cc2)cc1 (stereo not drawn) 0.872%, O=C(Nc1ccc(Cl)cc1)C1Cc2c(-c3ccc4c(c3)OCO4)ccnc2O1 (stereo not drawn) -5.12%, CN(C)S(=O)(=O)c1ccc(Cl)c(NC(=O)COC(=O)CC(NC(N)=O)c2ccc(Cl)cc2)c1 (stereo not drawn) -6.53%, Cc1ccc(C(=O)NC(=S)NCCN2CCOCC2)cc1 -5.38%, COc1cccc(NC(=S)NCc2ccccn2)c1 -9.96%, O=c1[nH]c(NCCO)nnc1Cc1ccc(Cl)cc1 0.739%, N#CCCN(C(=S)Nc1ccc(Cl)c(Cl)c1)C1CCCCC1 0%, Cc1cc(F)ccc1S(=O)(=O)N1CCCOC1CNC(=O)C(=O)NCCC1=CCCCC1 (stereo not drawn) 22.2%, O=C(NCc1ccco1)c1cccn2c(=O)c3c4c(sc3nc12)CCCC4 -12.2%, NC(c1csc(NC(=O)Nc2cccc(C(F)(F)F)c2)n1)C1CCCCC1 (stereo not drawn) -2.68%, CCCNC(=O)C1(C)CCN(Cc2csc(-c3ccc(Cl)cc3)n2)C1 (stereo not drawn) -2.56%, Cc1cc(=O)[nH]c(N/N=C/c2c(C)nn(-c3ccccc3Cl)c2Cl)n1 5.1%, Cc1cc(O)ccc1-c1cc(C(=O)NCc2cc(C(F)(F)F)cc(C(F)(F)F)c2)[nH]n1 0.488%, Cc1cc([N+](=O)[O-])ccc1NC1CCCC1 -0.0944%, Cc1onc(-c2ccccc2)c1-c1nnc(COC(=O)c2ccc(N(C)C)cc2)o1 2.13%, CCCCCCN1CCN(C2CN(Cc3cn(CCCCCC)nn3)S(=O)(=O)C2)CC1 (stereo not drawn) 0.678%, CC(C)(C)C(=O)CSc1nc2ccccc2o1 11.1%, CC(=O)Nc1cc(-c2cccc(CO)c2)cn2c(-c3cccc(C(F)(F)F)c3)cnc12 3.79%, COc1ccc(OCC(=O)Nc2ccc(NC(=O)c3ccco3)c(C)c2)cc1 -2.52%, C=CCNC(=O)COc1coc(CN2CCN(Cc3ccccc3)CC2)cc1=O 2.1%, Cc1[nH]c2ccccc2c1C(=O)c1cc([C@H](NC(=O)OC(C)(C)C)C(C)C)sc1N -23.1%, COc1cc2ccc(C(C)=O)c(O)c2cc1OC 3.1%, COc1ccc(CCNS(=O)(=O)c2cccc3cccnc23)cc1OC -9.76%, O=C(CSc1nc2ccccc2o1)N1CCN(c2ccccc2)CC1 -3.28%, O=C(Nc1ccc(Cl)c(C(F)(F)F)c1)C1Cc2c(-c3ccccc3Oc3ccccc3)ccnc2O1 (stereo not drawn) -3.42%, COc1ccc(C(C(=O)NCc2ccccc2)n2c(=O)c(-c3ccccc3)nc3ccccc32)cc1 (stereo not drawn) 0%, Cc1ccc(C(=O)NNC(=O)c2ccncc2)cc1S(=O)(=O)N1CCCCC1 -2.42%, O=C(CSc1nc2cccc(F)c2c(=O)n1-c1ccccc1)Nc1ccc2c(c1)CCC2 8.09%, COc1ccc(C/C(C)=N/NC(=O)c2cc(C)oc2C)cc1 8.03%, CCOC(=O)N1CCN(C(=O)C(C)NC(=O)c2ccco2)CC1 (stereo not drawn) -2.35%, CNC(=S)N1CCN(c2ccccn2)CC1 5.96%, Cc1ccc(NC(=O)CSc2nnc(CNC(=O)c3ccccc3F)o2)cc1Cl -15.1%, CCOc1ccc(N2C(=O)CSC2=NC#N)cc1 -0.654%, OCc1ccc(OCCCOc2cccc3cccnc23)cc1 -7.66%, CSCCC(NC(=O)c1ccco1)C(=O)Nc1cc(C)ccn1 (stereo not drawn) 0.873%, C=CCC[C@@H](CCCCC)OC(=O)/C=C/[C@@H](O)[C@H](O)C[C@H](O)CC=C -9.7%, CCCCCNC(=O)C(c1ccc(OC)cc1)n1c(=O)c(-c2ccccc2)nc2ccccc21 (stereo not drawn) 0%, O=C1[C@H]2[C@@H](c3ccc(C(F)(F)F)cc3)N[C@]3(CCCN(Cc4ccc(Cl)cc4)C3=O)[C@H]2C(=O)N1Cc1ccccc1 5.38%, COc1ccc(C(=O)N2CCCCC2c2cc(C(=O)Nc3ccc(F)c(Cl)c3)no2)cc1 (stereo not drawn) -5.81%, CCCCNC(=O)C[C@@H]1C[C@@]2(C(=O)OC)CC(C)(C)CC=C2N(Cc2ccco2)C1=O 2.24%, COc1ccc2ccccc2c1/C=N/NC(=O)c1cc(C)[nH]n1 -8.94%, O=C(N/N=C/c1ccccn1)C12CC3CC(CC(C3)C1)C2 1.59%, COc1ccc(CCCNC(=O)C2Cc3c(-c4cccc(C(N)=O)c4)ccnc3O2)cc1 (stereo not drawn) -0.248%, Cc1cc(NC(=O)CSc2ncc(C(F)(F)F)cc2Cl)no1 -2.36%, Cc1ccc(-c2cnc(C(O)c3cccc(C)c3C)[nH]2)cc1 (stereo not drawn) -4.55%, CC(=O)NC(c1cccc(F)c1)c1nc(-c2cccc(F)c2)cs1 (stereo not drawn) 6.59%, O=C(NCCCc1ccccc1)C(=O)NCC1OCCN1S(=O)(=O)c1ccccc1 (stereo not drawn) 22.6%, CC(C)NC(=O)C1(C)CCCCCN1C(=O)c1ccc(-c2ccccc2)cc1 (stereo not drawn) -11.1%, O=C(COC(=O)COc1cc(Cl)c(Cl)cc1Cl)NC1CC1 -0.684%, O=C(Cn1ncc2c3ccccc3n(Cc3ccccc3)c2c1=O)NCc1ccccn1 -0.706%, Cc1nnc(N/N=C/C2CC=CCC2)[nH]c1=O (stereo not drawn) -19.9%, O=C(COc1ccc(Cl)cc1Cl)N/N=C/c1ccccn1 -13%, Cc1ccc(S(=O)(=O)NC2CCCCCC2)cc1 10.7%, CCC(CC)C(C(=O)NC1CCCC1)N1CCN(c2cc(C)nc3ccccc23)CC1 (stereo not drawn) 3.39%, Cc1cccn2c(=O)c3cc(C(=O)NCCN4CCOCC4)c(=N)n(Cc4cccnc4)c3nc12 -25.6%, Cc1nc2c(OCc3ccc(Cl)cc3Cl)cccn2c1N(C)CC1CC1 -25.5%, CN(Cc1cn(Cc2ccc(C(F)(F)F)cc2)nn1)C1CN(Cc2cn(Cc3ccc(C(F)(F)F)cc3)nn2)S(=O)(=O)C1 (stereo not drawn) 3.64%, O=C(CSc1nc2ccccc2o1)N1CCN(c2ccc(Cl)cc2)CC1 -0.51%, O=C(Nc1ccc(C(=O)O)cc1)/C(=C/c1ccc([N+](=O)[O-])cc1)NC(=O)c1ccccc1 -2.48%, COc1ccc(NC(=O)C2Cc3c(-c4ccc(Cl)cc4)ccnc3O2)cc1 (stereo not drawn) 1.32%, Cc1ccccc1C#CC1=CC(=O)CC(C)(C)C1 5.53%, Cc1ccc(NC(=O)C2CC(=O)N(c3ccc4c(c3)OCCO4)C2)cc1S(=O)(=O)N1CCCCCC1 (stereo not drawn) -5.1%, CSCCC(c1nnnn1Cc1ccccc1)N1CCN(C/C=C/c2ccccc2)CC1 (stereo not drawn) -18.4%, COCOc1cccc(CN2CCC(C)(Oc3ccc(SC)cc3)C2)c1 (stereo not drawn) -22.6%, CCC(C(=O)OCCN(CC)CC)c1ccccc1 (stereo not drawn) -0.583%

Activity change, active:
S=C(NN=Cc1ccccn1)Nc1ccccn1 -73.6%, COc1cncc(-c2cnc3sc(NCCc4ccccn4)nn23)c1 -68.3%, Cc1ccc(/C=N/NC(=O)CSc2nc3ccccc3o2)cc1 -93.4%, Cc1ccc(-n2ncc3c(Nc4cccc(C(=O)O)c4)ncnc32)cc1 -74.4%, O=c1nc2s/c(=C\c3ccco3)c(=O)n2nc1Cc1ccccc1 -81.2%, COc1cccc(-n2c(SCC(=O)NC3CCCCC3)nc3n[nH]c(C)c3c2=N)c1 -66.5%, CCOC(=O)N1CCN(C(c2cccnc2)c2ccc3cccnc3c2O)CC1 (stereo not drawn) -91.9%, Oc1c(CN2CCN(c3ccc(F)cc3)CC2)cc(Cl)c2cccnc12 -85.8%, Cc1ccc(S(=O)(=O)n2oc(=O)c(C3CCCCC3)c2N)cc1 -69.5%, O=C1c2ccccc2C(=O)c2c1cccc2N1CCN(Cc2ccccc2)CC1 -94.4%, COc1ccc(/C=N/N(C)C2=NS(=O)(=O)c3ccccc32)cc1OC -89.3%, Cc1c(NC(=O)CSc2cccc3cccnc23)c(=O)n(-c2ccccc2)n1C -87.1%, COc1cccc(/C=N/Nc2ncc(C(F)(F)F)cc2Cl)c1O -98.2%, NC(=S)NN=Cc1ccc(OC(=O)COc2cc(Cl)c(Cl)cc2Cl)cn1 -89.3%, COc1ccc(CCn2c(=N)c(C(=O)NCc3ccco3)cc3c(=O)n4cccc(C)c4nc32)cc1 -81.7%, CC(C)(C)OC(=O)NCCCCCNC(=O)c1[nH]cnc1C(=O)Nc1nccs1 -77%, O=c1ccc2c(-c3ccccc3S(=O)(=O)O)c3ccc(O)c(O)c3oc-2c1O -78.5%, Cc1cc(C(=O)N/N=C/c2cc([N+](=O)[O-])cc(C)c2O)n[nH]1 -87.9%
